Experimental findings from PubChem BioAssay AID743279 (National Center for Advancing Translational Sciences (NCATS), 2014) are described below.

The campaign covered roughly 360,000 compounds. About 17,000 (4.7%) were called active. Another 5% or so got no clear call; they are omitted. Cut-off read from the data, not from the text of the source: active = activity change below about -50%; inconclusive = mostly about -30% to -49%; inactive = weaker than that. The entries come from a sample that favours actives as a whole.
% is set by controls: 0 for no effect and ±100 for the full control effect.

The nature of this test: qHTS for Inhibitors of Inflammasome Signaling: IL-1-beta AlphaLISA Primary Screen. To be noted: THP-1 LPS/ATP IL-1B secretion, 16 h; at 57.5 µM, hits give low values. The procedure, abridged: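 Secreted IL-1B measured by AlphaLISA bead assay after 16 h compound exposure of THP-1 cells; compounds (final up to 57.5 uM) added 1 h before LPS (250 ng/mL) and ATP (1.25 mM) stimulation; lower signal means less secretion.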
(qHTS replaces the single test concentration by a dilution series.)
For `CCCC(O)(CCC)C(=O)NN(C(=O)CCl)c1cccc(C)c1`, the activity change is -219% (active).
Next, `CSC1=NCCN1C(=O)c1ccc(S(=O)(=O)N2CCOCC2)cc1`: 2.64% (inactive); `c1ccc(-c2ccccc2OCCN2CCCCC2)cc1`: -0.581% (inactive).
For `O=C1OCCN1C(=O)[C@H]1[C@H](c2ccc(F)cc2)C(c2ccccc2)=NN1c1ccc(Br)cc1`, the activity change was -15.9% (inactive).
To `COc1cc2c(cc1OC)C(c1cccc([N+](=O)[O-])c1)=NCC2` belongs -7.18% (inactive).
For the compound `COc1ccc(C2(O)C(=O)Nc3ccccc32)cc1` (stereo unspecified), the activity change was 16% (inactive).
To `N#CC1=C(N)Oc2cc(O)ccc2C1C1CCCCC1` (stereo unspecified) belongs 50.4% (inactive).
Next, `O=C(c1cc(C2CCCCN2S(=O)(=O)c2ccccc2)on1)N1CCOCC1` (stereo unspecified): 0% (inactive).
To `CC(O)CN(Cc1ccc(Cl)cc1)CC(C)O` (stereo unspecified) belongs -2.11% (inactive).
For the compound `COc1cccc(CNc2nc(C(F)(F)F)nc3ccccc23)c1`, the activity change is -81.4% (active).
Next, `COc1ccc(Cl)cc1NC(=O)NCC1CCN(Cc2ccccc2F)CC1`: -22.8% (inactive); `Cc1ccc(SCC(=O)N2CCN(c3ccc(F)cc3)CC2)cc1`: -12.4% (inactive).
Next, `CC(C)(O)C(=O)NN(C(=O)c1ccccc1)c1cccc(Br)c1`: -15.5% (inactive).
`CCC(C)c1ccccc1NC(=O)CN(C)CC(=O)Nc1ccccc1SC` (stereo unspecified): the activity change was -1.52% (inactive).
Consider `CC1Sc2ccc(S(=O)(=O)CCC(=O)NCc3ccccc3Cl)cc2NC1=O` (stereo unspecified), for which the activity change was 18.9% (inactive).
`CC(C)c1ccc(N2CC(C(=O)Nc3nccs3)CC2=O)cc1` (stereo unspecified): the activity change is -0.66% (inactive).
Turning to `COc1cc(C(=S)N2CCOCC2)cc(OC)c1OC(=O)c1cc([N+](=O)[O-])cc([N+](=O)[O-])c1`, the activity change is 22% (inactive).
On to `COc1ccc(/C=N/NC(=O)Cn2cc(C(F)(F)F)ccc2=O)cc1`, for which the activity change was -1.55% (inactive).
Next, `Nc1ncnc2c1ncn2[C@@H]1O[C@H](C(=O)NS(=O)(=O)c2c(Cl)nc3sccn23)[C@@H](O)[C@H]1O`: -13.5% (inactive); `CCN(CC(=O)NCCCN1CCOCC1)S(=O)(=O)c1cc(Cl)ccc1Cl`: -11.7% (inactive); `CC(C)S(=O)(=O)c1csc(NC(=O)Nc2ccc(Cl)cc2)c1Cl`: -95.1% (active).
Next, `CSc1ccccc1NC(=O)c1ccc2c(c1)CCN2S(C)(=O)=O`: -9.72% (inactive).
Next, `Cc1cc(C(=O)CCl)c(C)n1CC1COc2ccccc2O1` (stereo unspecified): -68.9% (active); `CCc1cc2c(NC3CCCC3)ncnc2s1`: -11.8% (inactive).
In the case of `COc1ccc(NS(=O)(=O)c2ccc(C)c(C(=O)NCC(c3cccs3)N3CCOCC3)c2)cc1` (stereo unspecified), the activity change is 2.47% (inactive).
Next, `CCc1ccc2c(c1)cc(CN(C(=S)Nc1ccccc1Cl)C1CC1)c1nnnn12`: 14.3% (inactive); `COc1ccccc1CSc1nc2ccccc2[nH]1`: -54.1% (active).
To `CC(C)(O)C#Cc1ccc(CNC[C@H]2O[C@@H](n3cnc4c(=O)[nH]c(N)nc43)[C@H](O)[C@@H]2O)s1` belongs 0% (inactive).
In the case of `CCS(=O)(=O)Nc1cccc(-c2cc(-c3ccccc3)c3cc(C)ccc3n2)c1`, the activity change is -99.4% (active).
Next, `COC(=O)c1ccc(NCc2cc(O)ccc2O)cc1`: -110% (active); `CCN(CC)c1ccc(NC(=O)CN2CCN(c3ccccn3)CC2)cc1`: 2.92% (inactive).
To `Cc1nnc(N/N=C/c2ccccn2)[nH]c1=O` belongs 266% (inactive); to `O=C(NNC(=O)C1CCCC1)c1ccc(F)cc1`, -5.32% (inactive); to `COc1cccc(/C=N/NC(=O)CNC(=O)c2ccc(S(=O)(=O)N3CCOCC3)cc2)c1OC`, -0.608% (inactive).
As for `CC1(Oc2ccccc2-c2ccno2)CCN(Cc2ccc(-c3ccccc3)o2)C1` (stereo unspecified), the activity change was 5.25% (inactive).
`COc1ccc(CCn2c(=N)c(C(=O)NCc3ccco3)cc3c(=O)n4cccc(C)c4nc32)cc1`: the activity change is -53.7% (active).
To `CCOC(=O)c1cc2c(n(-c3ccc(C)cc3)c1=O)CCCC2=O` belongs -18.1% (inactive).
Next, `CC1(C)CC(CC(=O)O)C(=O)O1` (stereo unspecified): -17% (inactive); `O=C(NC1CCCCCC1)c1cccnc1Sc1ccc(Cl)cc1`: 1.6% (inactive).
Turning to `Cc1cc(=O)oc2cc(NC(=O)C3CC(=O)N(Cc4ccccc4)C3)ccc12` (stereo unspecified), the activity change was 0% (inactive).
On to `COc1ccc(C/C(N)=N/OC(=O)c2ccco2)cc1OC`, for which the activity change was 9.63% (inactive).
Next, `CC(C)(C)c1cc(P(=O)(c2ccccc2)c2ccccc2)ccc1O`: -66.1% (active); `COC(=O)[C@]12CCCCC=C1N(Cc1ccccc1)C(=O)[C@H](CC(=O)NCc1ccc(C)o1)C2`: 42.5% (inactive); `O=C(NN=Cc1ccc2c(c1)CCC2)c1ccccc1O`: -24.6% (inactive).
To `CCCc1nc2ccccc2n1C(C)C(=O)NC(C)(C)C` (stereo unspecified) belongs 29% (inactive); to `CCOC(=O)N1CCN(CCC(=O)Nc2ccccc2)CC1`, -4.73% (inactive).
To `CCNC(=S)Nc1ccc(OC(F)(F)F)cc1` belongs -1.65% (inactive); to `CCc1nc2ccc(C(=O)N(C)Cc3ccco3)cn2c1N(C)C(=O)Cc1ccccc1`, -0.908% (inactive); to `CC(C)C[C@H]1CNC(=O)C(=O)N1C[C@H]1CCCN1C[C@H](Cc1ccc(O)cc1)N1C[C@H](CC(C)C)N(CC2CCCCCC2)C(=O)C1=O`, -60.7% (active).
With `O=C(Nc1ccccc1)c1ccccc1Br`, the activity change was 9.09% (inactive).
As to `CC1(C(=O)NS(=O)(=O)c2cccc(F)c2)CCN1C(=O)c1cccc2ccccc12` (stereo unspecified), the activity change is 21.3% (inactive).
Next, `O=C(NCCCN1CCOCC1)c1cn(-c2ccccc2)nc1-c1ccc(F)cc1`: -7.44% (inactive); `CS(=O)(=O)N(CC(=O)N1CCCCCC1)c1cccc(Cl)c1Cl`: -9.4% (inactive); `NC(=O)Cc1ccc2sc(-c3ccccc3)nc2c1`: -14.8% (inactive).
`CC(=O)c1ccc(Nc2nc(C(N)c3ccccc3Cl)cs2)cc1` (stereo unspecified): the activity change is 49.4% (inactive).
Take `COc1ccc(Cn2nnc3c(=O)[nH]c(C4CCN(C(=O)c5ccccc5Cl)CC4)nc32)cc1`: the activity change was 0% (inactive).
For the compound `Cc1ccc(COc2ccc(/C=N/NC(=O)CN3CCCCC3)cc2)cc1`, the activity change is -51.4% (active).
Next, `Cc1cccc(N2C(=O)c3ccc(C(=O)Nc4cccc(C(=O)O)c4)cc3C2=O)c1`: 10.8% (inactive); `CN(C)C(=O)CCc1ccc2c3c([nH]c2c1)[C@]1(C)[C@@H](C(=O)N2CCCCC2)C[C@H](CC(=O)NCCC2=CCCCC2)C(=O)N1CC3`: -30% (inactive).
For the compound `Cc1ccc(S(=O)(=O)N2CCCCC2)cc1NC(=O)CCNC(=O)c1ccccc1Cl`, the activity change is 10.9% (inactive).
Next, `CCN1/C(=C/c2ccc3ccc(C)cc3[n+]2CC)Sc2ccccc21`: -101% (active).
As for `CN(Cc1ccccc1F)C(=O)C(Cc1ccccc1)NC(=O)c1ccccc1` (stereo unspecified), the activity change was -84.2% (active).
Turning to `O=C1N[C@@H](Cc2ccccc2)C(=O)N2[C@@H]3N(S(=O)(=O)c4ccc(F)cc4)c4ccccc4[C@]3(Br)C[C@@H]12`, the activity change was -2.75% (inactive).
Next, `COCCNC(=O)c1cc2c(Br)ccc(Br)c2nc1N`: -2.49% (inactive); `CC(=O)OCC(C)n1c(=O)c2ccccc2n1C(C)=O` (stereo unspecified): 21.8% (inactive); `COc1cc(OC)c(C(=O)NC2CCCCCC2)cc1OC`: -59.1% (active).
Turning to `CCCCN1CC(N2CCN(Cc3cccc(C)c3)CC2)CS1(=O)=O` (stereo unspecified), the activity change was -1.82% (inactive).
`Cc1ccc(S(=O)(=O)NCCC(=O)NC2CCN(Cc3ccccc3)CC2)cc1`: the activity change was -11.3% (inactive).
To `CCC(=O)c1ccc(OCC(O)CN2CCN(c3cccc(C(F)(F)F)c3)CC2)cc1` (stereo unspecified) belongs -11.4% (inactive); to `O=C1C(=O)N(c2ccccc2)C(c2ccccc2)C1c1ccccc1` (stereo unspecified), 5.18% (inactive).
Next, `CCC(=O)NCc1cc(-c2nn(C)c(=O)c3ccccc23)ccc1OC`: -12.6% (inactive).
Next, `Oc1ccc2ccccc2c1N=Nc1nccs1`: -98.3% (active).
With `CN[C@H]1C[C@H]2c3cc(Oc4ccccc4C)ccc3CCN2C(=O)[C@H]1[C@H](C)O`, the activity change is -11% (inactive).
Take `COc1cccc(OCc2cc(C(=O)N3CCN(C(=O)c4ccco4)CC3)no2)c1`: the activity change was 6.56% (inactive).
On to `COc1ccc(NC(=O)C(=O)NCC(c2ccco2)N2CCc3ccccc3C2)cc1` (stereo unspecified), for which the activity change is 5.37% (inactive).
To `Cc1ccc2nc(-c3ccco3)c(Cc3cccc(Cl)c3)n2c1` belongs -21.3% (inactive); to `COCOCCn1cc(CN2CCS(=O)(=O)N(Cc3ccc(-c4ccc(OC)cc4)cc3)C(CC(C)C)C2=O)nn1` (stereo unspecified), -56.9% (active); to `COc1cccc(C(O)c2ncc(-c3ccc4ccccc4c3)[nH]2)c1` (stereo unspecified), 18.2% (inactive).
Regarding `CCOC(=O)CCc1c(C)c(C#N)c2[nH]c3ccccc3n2c1=O`, the activity change is -90.1% (active).
Next, `CC1(C)CC(=O)C=C(c2ccccc2CO)C1=O`: 22.9% (inactive).
To `COc1ccc(C(CNC(=O)CSc2ccccc2)N2CCOCC2)cc1` (stereo unspecified) belongs 0% (inactive); to `COc1ccccc1N1CCN(/N=C\C(Br)=C\c2ccccc2)CC1`, -66.9% (active).
Consider `Cc1cc(C)cc(NC(=O)C(c2ccccc2)N2CCN(CC(=O)N3CCCC3)CC2)c1` (stereo unspecified), for which the activity change is 15.8% (inactive).
Next, `O=C(O)CC1(CC(=O)Nc2cccc(C(F)(F)F)c2)CCCC1`: 16.7% (inactive); `CCCCn1nnnc1C(c1cccc(OC)c1OC)N1CCN(C/C=C/c2ccccc2)CC1` (stereo unspecified): -23.9% (inactive).
With `C#Cc1ccc(NC(=O)C2(C)CCN2C(=O)Cc2ccc(-c3ccccc3)cc2)cc1` (stereo unspecified), the activity change was -2.2% (inactive).
`CC1(C(=O)O)CCCN(C(=O)/C=C/c2ccccc2)C1` (stereo unspecified): the activity change is 17.4% (inactive).
Next, `CCCCCCCCn1c2c(c(=N)c3c1CCC3)CCCC2`: -89.8% (active); `CCOC(=O)C1=CC[C@@H](c2ccccc2)N(S(=O)(=O)c2ccc(C)cc2)[C@H]1c1cccc(OC)c1`: 2.13% (inactive).
In the case of `CSCCC(NC(=O)c1ccco1)C(=O)NCCc1ccc(F)cc1` (stereo unspecified), the activity change was -9.3% (inactive).
Turning to `CN1CCN(C(=O)c2ccc(NC(=O)c3ccc(Br)o3)cc2)CC1`, the activity change was 4.78% (inactive).
